Source: PubChem (National Center for Advancing Translational Sciences (NCATS))
Only a selection was taken, and hits are over-represented in it overall.
NPSR antagonist: antagonists of human neuropeptide S receptor cAMP signaling. CHO-NPSR cells, cAMP TR-FRET, antagonist mode. Q6W5P4. 1% of 220,000 active. AID 1461. Potency, µM (top dose mostly 38.3 µM), without a hit: top-dose activity change, negative = inhibition, most hits filed as inhibitors; further: nearly all actives have a fitted effect of over 50% in size
Target sequence (Q6W5P4 whole entry, looked up): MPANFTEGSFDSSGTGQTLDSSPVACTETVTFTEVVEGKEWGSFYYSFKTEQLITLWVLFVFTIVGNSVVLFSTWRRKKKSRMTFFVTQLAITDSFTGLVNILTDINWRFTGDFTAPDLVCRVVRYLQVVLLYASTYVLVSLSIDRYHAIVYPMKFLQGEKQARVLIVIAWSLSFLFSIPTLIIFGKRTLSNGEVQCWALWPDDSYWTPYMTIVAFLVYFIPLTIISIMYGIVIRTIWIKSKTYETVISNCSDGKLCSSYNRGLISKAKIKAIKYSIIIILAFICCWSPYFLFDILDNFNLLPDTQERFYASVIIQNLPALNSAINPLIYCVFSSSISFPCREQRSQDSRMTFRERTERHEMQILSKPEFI
ERK EGF block: blocks ERK signaling stimulated by EGF. HEK293-V1b, EGF-stimulated phospho-ERK AlphaScreen. Potency, µM (series often up to 11.5 µM), without a hit: at the top dose activity change, negative = inhibition, usual class: inhibitors. 0.41% of 130,000 active. AID 1454;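 further: plate controls were stimulated vehicle wells for no effect and unstimulated vehicle basal for full effect; nearly all actives have a fitted effect of over 55% in size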
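After overnight plating in 1% FBS, HEK293-V1b cells received test compound for half an hour, then a 5 min pulse of EGF (25 nM); ERK phosphorylation in lysates was read by bead-based AlphaScreen.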
* hit, by the source's call; u = inconclusive; x = no result shown; [ ] = another dose, or the depositor's remark. The call rests on the fitted dose curve; in most records, active means well fitted curve in the direction sought with a large enough effect; inconclusive means small, poorly fitted or top-dose-only effect, or another doubt; inactive means no such curve, though single readings can be large; an effect the other way counts as inactive or inconclusive. Unless noted, on the % scale 0 is the no-effect control and ±100 the full control effect; potency means the concentration at half of the fitted maximal effect.

SMILES	NPSR antagonist	ERK EGF block
Oc1ccccc1Nc1nc(NCc2ccco2)c2ccccc2n1	u	32µM*
CCOC(=O)/C(C#N)=C\C=C1C=CN(C)C=C1	13µM*	x
COc1ccc(NC(=O)Cc2ccc(Cl)c(Cl)c2)cn1	-5%	-6%
COc1ccccc1/C=C/C=C1\Oc2c(ccc(O)c2CN2CCN(CCO)CC2)C1=O	-41%	0%
O=c1[nH]n(-c2cccc3cccnc23)c(=O)c2ccccc12	-7%[46.1 µM]	x
COc1cccc(Cn2c(=O)c(C)nc3cnc(N4CCOCC4)nc32)c1	x	10%
COc1ccccc1N1CCN(C2CCN(C(=O)COc3ccccc3)CC2)CC1	5%	8%
COc1ccc2c(c1)nc(N)n2Cc1ccccc1	-15%[46.1 µM]	x
O=S1(=O)Nc2c(ccc3cccnc23)-c2ccccc21	3.2µM*	x
O=C1ON=C(c2ccc(Cl)cc2)/C1=C/c1ccc(O)cc1	6.3µM*	u
CCc1ccc(/C=C2\Oc3c(ccc(O)c3CN3CCN(C)CC3)C2=O)cc1	10µM*	-7%[57.5 µM]
COC(=O)Cc1ccc(NC(=S)NCCO)cc1	12%	-6%[57.5 µM]
Cc1ccc(NC2=C/C(=N/S(=O)(=O)c3cccs3)c3ccccc3C2=O)cc1C	-7%	16%
CC1CCC2(CC1)NC(=O)N(Cc1cccc(C(F)(F)F)c1)C2=O (stereo not drawn)	-19%	1%
COC(=O)CSc1nccc(C)n1	-5%	-2%
O=C(O)c1ccc(N2C(=O)/C(=C\c3ccccc3)N=C2c2ccccc2)cc1	6.3µM*	-7%[57.5 µM]
COc1cc2nc(N3CCN(C(=O)c4ccco4)CC3)nc(N)c2cc1OC	-3%	6%[57.5 µM]
CCn1cc(/C=N/NC(=O)COc2cccc3cccnc23)c2ccccc21	-3%	0%
CC(=O)N(OCc1ccccc1)[C@@H]1c2cc(C#N)ccc2OC(C)(C)[C@H]1O	x	0%
C=CCNC(=O)c1ccc(-n2cccc2)cc1	0%	2%
COc1ccccc1OCCOc1ccc(/C=C2/C(=N)N3OC(C)=CC3=NC2=O)cc1OC	-9%[46.1 µM]	x
COC(=O)c1sccc1NC(=O)c1ccc(OC)cc1OC	10%	-9%
CC1=NN(c2ccccc2)C(=O)C1N=Nc1ccccc1 (stereo not drawn)	-2%	11µM*
CCN1CCN(CCCN(Cc2cccs2)C(=S)Nc2ccccc2C)CC1	-3%	-10%
COc1ccc(CCNc2ncnc3cc(OC)c(OC)cc23)cc1OC	-11%	28µM*
SMILES	NPSR antagonist	ERK EGF block
NS(=O)(=O)c1ccc(N2N=C(c3ccccc3)CC2c2ccccc2)cc1 (stereo not drawn)	-5%	-4%
Cc1ccc(C)c(N=Nc2nc3ccccc3n2C)c1	-24%[46.1 µM]	x
CN(C)c1ccc(/C=C/c2ccc3c4ccccc4ccc3[n+]2-c2ccccc2)cc1	10µM*	25µM*
CCN(CC)S(=O)(=O)c1ccc(Cl)c(NC(=O)COC(=O)c2ccc(O)cc2)c1	-38%	28µM*
O=S(=O)(O/N=C1\CCCc2ccccc21)c1ccccc1	7%[46.1 µM]	x
O=C1c2ccccc2C(=O)N1CCCCSc1nc2ccccc2c(=O)n1CCCN1CCOCC1	-38%	7%
COc1ccc(-c2csc(NC(=S)NC(=O)/C=C/c3ccco3)n2)cc1OC	1µM*	-5%
Cc1cccc(NC(=O)CSc2nc(-c3ccccc3)c(C#N)c(=O)[nH]2)c1C	1%[46.1 µM]	x
O=C(CSCc1ccccc1)Nc1ccc(Cl)cn1	-6%[46.1 µM]	x
COc1ccc(C2CC(=O)Oc3c(C(CCN4CCN(c5ccccc5)CC4)c4ccc(N(C)C)cc4)c(OC)cc(OC)c32)cc1 (stereo not drawn)	9%	16µM*
COC(=O)N1CCC2(CCN(Cc3ccccc3)CC2)CC1	x	11%
CCOC(=O)Cn1cc(/C=C/[N+](=O)[O-])c2ccccc21	-18%	-2%
Clc1nc(CN2CCCCC2)nc2sc3c(c12)CCC3	-3%	0%
O=C(NNC(=S)NC1CCCCC1)c1sc2ccccc2c1Cl	-20%	2%
Clc1ccccc1-c1ncc2ccccn12	7%	-1%
C#CC(=O)N(c1cc(OC)ccc1OC)C(C(=O)NC1CCCC1)c1cccs1 (stereo not drawn)	10µM*	x
CCCCCCCCCCn1ccc(=N)cc1	7.9µM*	u
Cc1ccc(-n2c(O)c(C=Nc3ccccc3-c3n[nH]c(=S)[nH]c3=O)c3ccccc3c2=O)c(C)c1	-57%	u
CCOc1nc2ccccc2nc1C	7%[46.1 µM]	x
COC(=O)CSc1nnc(CNC(=O)c2cccs2)n1-c1cc(OC)ccc1OC	4%[46.1 µM]	x
CC(=O)Nc1cccc(-c2csc(Nc3ccc(Cl)cn3)n2)c1	-23%	28µM*
CC(C)NC(=O)N1CCC2(CC1)CCN(C(=O)c1cccc(F)c1)CC2	x	4%
O=[N+]([O-])c1cccc(/C=N/Nc2nnc(-c3ccccc3)c(-c3ccccc3)n2)c1	-8%[46.1 µM]	-17%
Clc1cncc(Cl)c1NNc1c2ccccc2nc2ccccc12	-18%	13µM*
Cc1ccc(Nc2c([N+](=O)[O-])c(=O)oc3ccccc23)cc1	36%	5%
SMILES	NPSR antagonist	ERK EGF block
c1ccc(Nc2ncnc3ccc(-c4ccc5c(c4)OCO5)cc23)cc1	x	2.8µM*
Cc1ccccc1Nc1nc(NCc2ccco2)c2ccccc2n1	u	-2%
Cc1[nH]c2ccccc2c1CCN(Cc1cccnc1)C(=S)Nc1cccc(F)c1	-54%	2%
CCOc1ccc(CCNC(=O)c2cccc(C#N)c2)cc1OCC	2%	0%
Oc1ccc(CN2CCCCC2)c2cccnc12	-11%[46.1 µM]	-3%
CN1\C(=C/C=C/C=C/C=[N+](C)C)C(C)(C)c2ccccc21	10µM*	16µM*
CC(=O)c1ccc(N(C)C)cc1	-6%[46.1 µM]	x
CC(C)(C)C(=O)NC(=S)NNC(=O)c1sc2ccccc2c1Cl	-52%	13µM*
C[C@@H]1CC=C[C@H]2[C@H]1C(=O)N(Cc1ccccc1)[C@H]2c1ccc2ccccc2c1Br	10µM*	-2%[57.5 µM]
S=C(Nc1ccc(Cl)cc1)c1nc2ccccc2s1	-12%[46.1 µM]	x
CCCCOC(=O)CNc1n[nH]c(=S)[nH]c1=O	10µM*	x
O=C(O)c1ccc(N2CC3CC(C2)c2cccc(=O)n2C3)c(NS(=O)(=O)c2cccc(C(F)(F)F)c2)c1 (stereo not drawn)	13%	1%[57.5 µM]
CCOC(=O)c1cncc(C#CCO)c1	-12%	1%[57.5 µM]
Cc1cccc(NCN2C(=O)c3ccccc3C2=O)c1	-2%[46.1 µM]	x
O=C(CN1C(=O)/C(=C/c2ccccc2)SC1=S)NNC(=O)c1ccccc1O	-17%	14µM*
Cc1c(Nc2cc(Cl)c3nonc3c2[N+](=O)[O-])c(=O)n(-c2ccccc2)n1C	6.3µM*	u
CC(=O)[C@]1(O)Cc2c(O)c3c(c(O)c2[C@@H](O[C@H]2C[C@H](N)[C@H](O)[C@H](C)O2)C1)C(=O)c1ccccc1C3=O	-9%[46.1 µM]	u
NCCCC[C@@H](C(=O)N1CCNCC1)n1cc([C@@H](N)CO)nn1	-19%	3%[57.5 µM]
COC(=O)c1cc(=O)n(CCc2ccccc2)c(=Nc2ccc(F)cc2)s1	10µM*	x
N#CC(C#N)=C1C=CC=CN1/C(=C\c1ccco1)C(=O)c1ccccc1	u	14µM*
